Pf growth 48h – P. falciparum growth inhibition at 48 hours (one generation); P. falciparum luciferase growth in erythrocytes, 48 h; Potency, µM (highest dose often 28.7 µM), without a hit: at the highest dose activity change, negative = inhibition, usual class: inhibitors; 5.9% of 310,000 active; AID 504832; further: potency means the concentration at half of the fitted maximal effect; on the % scale 0 is the no-effect control and ±100 the full control effect
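Compounds are pin-transferred into medium, infected erythrocytes (2% hematocrit, 0.1% parasitemia final) are added, and plates sit one parasite generation at 37 C in 5% CO2. Detection reagent is then added and luminescence measured.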
CHX counter – affects cycloheximide protein synthesis inhibition readout, counter-screen; cell reporter, cycloheximide protein synthesis inhibition counterscreen; max response, %; 12% of 300,000 active; AID 2314; in the data active means max response mostly above about 13%, no sharp cut-off; inactive means mostly below about 14%; further: read at 38.3 µM for the half of the compounds with a filed dose; 0% is about no effect
LmPK inhibitor – blocks Leishmania mexicana pyruvate kinase activity | AID 1721 | Potency, µM (titrated, usually from 57.5 µM), inactives show top-dose activity change, negative = inhibition, most hits filed as inhibitors | 0.37% of 290,000 active | purified LmPK, Kinase-Glo ATP luminescence, 1 h; further: potency means the concentration at half of the fitted maximal effect; on the % scale 0 is the no-effect control and ±100 the full control effect
Target sequence (Q27686 whole entry, looked up): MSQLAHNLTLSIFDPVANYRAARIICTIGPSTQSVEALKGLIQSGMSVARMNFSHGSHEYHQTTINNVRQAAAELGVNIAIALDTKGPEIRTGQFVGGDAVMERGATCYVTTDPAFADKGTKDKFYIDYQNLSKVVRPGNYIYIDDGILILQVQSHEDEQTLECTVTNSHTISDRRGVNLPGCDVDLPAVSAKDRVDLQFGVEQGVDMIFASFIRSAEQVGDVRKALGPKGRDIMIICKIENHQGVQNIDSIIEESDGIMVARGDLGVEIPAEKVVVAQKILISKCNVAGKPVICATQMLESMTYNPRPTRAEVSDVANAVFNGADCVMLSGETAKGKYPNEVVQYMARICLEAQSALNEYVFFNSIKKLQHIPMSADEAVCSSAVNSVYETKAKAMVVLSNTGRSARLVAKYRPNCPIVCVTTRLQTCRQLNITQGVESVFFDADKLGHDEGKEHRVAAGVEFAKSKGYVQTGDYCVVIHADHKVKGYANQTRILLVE
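Screened at intermediate enzyme activity to detect both inhibitors and activators: LmPK at 0.1 nM, with a 0.5 nM enzyme column as activation reference. PEP 0.5 mM, ADP 0.1 mM; ATP detected by luminescence after 1 h.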
Shiga inhibitor – Shiga toxin inhibition; Vero cells, Shiga toxin protein synthesis inhibition reporter; inhibition, % at 38.7 µM; 9.2% of 290,000 active; in the data active means inhibition mostly above about 28%, no sharp cut-off; inactive means mostly below about 43%; further: 0% is about no effect
Pf growth 96h – inhibits malaria parasite growth, 96 h. P. falciparum luciferase reporter growth, 96 h. Potency, µM (doses to about 28.7 µM), for inactives: at the top dose activity change, negative = inhibition, actives largely listed as inhibitors. 6.9% of 320,000 active. AID 504834; further: potency means the concentration at half of the fitted maximal effect; on the % scale 0 is the no-effect control and ±100 the full control effect
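Delayed-death screen, second-generation endpoint: infected erythrocytes, 2% hematocrit, 0.05% parasitemia final; 96 hours at 37 C, 5% CO2; luciferase detection reagent; luminescence decrease equals reduced growth.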
The depositor's hits bear a star; ? = inconclusive; . = no result given; ! = not confirmed by another sample; [ ] = dose if it differs, or a comment. Most compounds without a hit are left out; they make up all but 22% or so of the library. Unless noted, the call rests on the fitted dose curve; in most records, active means well fitted inhibition curve with a large enough effect; inconclusive means small, poorly fitted or top-dose-only effect, or another doubt; inactive means no such curve, though single readings can be large or run the other way.

SMILES	Pf growth 48h	CHX counter	LmPK inhibitor	Shiga inhibitor	Pf growth 96h
CC(C)(C)NC(=O)C(c1ccc(O)cc1)N(Cc1ccccc1)C(=O)CCC(=O)Nc1nccs1 (centres undefined)	-3%	-3	5%	-7	-6%
C/C(=N\NC(=O)OC(C)(C)C)c1ccc(-n2ccnc2)cc1	213%	13	-6%	16	?
Cn1ccs/c1=N\C(=O)Nc1cccc(C(F)(F)F)c1	37%	28*	1%	69*	0%
Cn1ccsc1=NC(=O)c1ccc(Cl)c([N+](=O)[O-])c1	6%	16*	-1%	53*	1%
C=CCN=C1N[C@@H](c2cccc(C(F)(F)F)c2)C(C(=O)OC)=C(C)N1CC	10µM*!	-3	-8%	13	3.3µM*
Cc1cc(C)nc(SCc2cc(=O)c(OC(=O)c3ccc(S(=O)(=O)N4CCCC4)cc3)co2)n1	6%	-3	-2%	-1	-25%
Cc1ccnc(NC(=O)CCNC(=O)c2ccccc2Cl)c1	137%	35*	0%	124*	58%
CC(/C=C/c1ccc(N(C)C)cc1)=N\N=C(/N)SC1CC(=O)N(c2ccc(C(=O)O)cc2)C1=O (centres undefined)	-23%	45*	6%	70*	12%
CCOc1c(Br)cc(CNC2CCCCCCC2)cc1OC	10µM*	-6	0%	18	6%
CCC(C)(C)n1nnnc1C(c1cc2ccc(OC)cc2[nH]c1=O)N1CCc2ccccc2C1 (centres undefined)	?	-3	4%	-9	.
Cc1ccc(C(=O)C(C)OC(=O)c2ccccc2[N+](=O)[O-])cc1 (centres undefined)	272%	50*	-1%	71*	0%
COc1ccc(Cc2noc(CN3CCN(Cc4csc(C)n4)CC3)n2)cc1OC	-6%	-1	1%	-19	20%
COc1cccc(NC(=O)Cn2c3ccc(F)cc3c3nc4n(c(=O)c32)CCCS4)c1	?	-1	5%	-5	?
COc1ccc(C(=O)C2CCCN(C(=O)/C=C/c3cnc[nH]3)C2)c(C)c1 (centres undefined)	6%	12	3%	10	36%
CC[C@@H](C(=O)[C@@H](C)[C@@H](O)[C@H](C)CCc1ccc(C)c(O)c1C(=O)O)[C@H]1O[C@](CC)([C@H]2CC[C@](O)(CC)[C@H](C)O2)C[C@@H]1C	0.093µM*	5	-2%	9	?
CC(C)[C@H](N)C(=O)N1CCC(C(=O)N[C@@H](Cc2ccccc2)C(=O)NCc2ccc(F)cc2)CC1	-1%	-2	1%	-3	7%
CNC(=S)N/N=C/c1ccc(N(C)C)cc1	40%	54*	-9%	77*	-87%
CCC(C)NC(=O)c1ccccc1NC(=O)/C(=C/c1ccc(OC)cc1)c1ccccc1 (centres undefined)	?	-3	1%	-5	12µM*
O=C(CN1CCOCC1)N1CCN(c2ccc3ccccc3n2)CC1	33%	-1	-4%	12	?
CCOC(=O)c1ccc(Nc2ncnc3c2cnn3C)cc1	?	0	0%	6	?
O=C(Nc1ccccn1)C1CCCN1S(=O)(=O)c1ccc(Cl)cc1 (centres undefined)	-14%	6	-2%	23	?
CCn1cc(C(=O)NN)c(=O)c2cc(F)c(N3CCCCC3)cc21	?	-2	0%	21	-6%
S=c1[nH]nc(-c2cc(-c3ccccc3)n[nH]2)n1/N=C/C(Br)=C/c1ccccc1	5.2µM*	28*	2%	63*	9.3µM*
COc1ccc(CC(=O)Nc2cccc(S(=O)(=O)N3CCCCCC3)c2)cc1OC	?	-1	0%	-3	?
COc1ccc(-c2cn3cccnc3n2)cc1NC(=O)C1CC1	25%	1	-1%	-10	9.3µM*
SMILES	Pf growth 48h	CHX counter	LmPK inhibitor	Shiga inhibitor	Pf growth 96h
O=C(NCCC1=CCCCC1)c1ccc(Cl)c(S(=O)(=O)N2CCCCC2)c1	9.3µM*	30	-7%	50	5.9µM*
Cc1cc(C(=O)Nc2ccc(Nc3ccccc3)cc2)ccc1[N+](=O)[O-]	-26%	20*	5%	.	12µM*
Cc1ccc2nc(NCc3ccco3)c(C=NCc3ccco3)c(=O)n2c1	11%	12*	3%	22	30%
O=C(/C=C/c1c(F)cccc1Cl)Nc1nc2ccccc2[nH]1	208%	36*	2%	81*	24%
CC(=O)c1cc(C#N)c(N2CCOCC2)nc1C	28%	-4	1%	-5	17%[5.75 µM]
O=C(N/N=C/c1ccco1)c1cc(-c2cccc3ccccc23)n[nH]1	-21%	26*	-1%	58*	34%
COc1ccc(CN(C(=O)/C=C/C(=O)c2ccc(OC)cc2O)C(C(=O)NC2CCCCC2)c2ccncc2)cc1 (centres undefined)	12µM*	-1	-1%	-10	6%
C=C1CCN(C(CC(C)C)C(=O)NCc2ccc(Cl)cc2)S(=O)(=O)c2ccccc21 (centres undefined)	.	-3	.	-9	.
O=C(Cc1cc2ccccc2o1)NCc1ccc(F)cc1	19%	17	0%	28	23%
Cc1ccccc1NC(=O)c1ccc(CN2CCc3ccccc3C2)cc1	-24%	2	4%	-2	-27%
CCC1Oc2nc(SC)nnc2-c2ccccc2N1C(=O)c1ccccc1 (centres undefined)	-18%	16*	1%	41	-21%
N#C/C(=C\c1ccc(OCCN2CCOCC2)cc1)C(=O)Nc1ccc(S(N)(=O)=O)cc1	3%	-3	-1%	-30	6.6µM*
CC(=O)Nc1ccc(Sc2ncccc2C(=O)Nc2cc(Cl)cc(Cl)c2)cn1	-7%	-4	0%	0	5%
O=C(Nc1ccc(CN2CCOCC2)cc1)c1ccc(-c2cc(Cl)ccc2Cl)o1	1.9µM*	-3	-2%	20	?
CN(C)/C=C/C(=O)c1ccncc1	-2%	-2	0%	-6	12%
CCN(CC)c1ccc(NC(=O)c2ccc(Br)o2)cc1	-13%	43*	-29%	41	10µM*
CCC1=[N+](C)CCn2c(C)ccc21	.	-3	-6%	-5	15%
Cn1c(SCC(=O)NCCc2ccccc2)ncc(C(=O)Nc2ccc(F)cc2)c1=O	-6%	.	.	.	3%
O=C(NNC(=O)c1ccc[nH]1)Nc1cc(Cl)cc(Cl)c1	13%	15*	6%	31	39%
CCOC(=O)c1sc2nc3c(SCCC#N)cc(C(=O)c4cc(F)ccc4O)cn3c(=O)c2c1C	0.83µM*	-3	-1%	1	0.83µM*
O=S(=O)(CCOc1ccccc1)c1nc2ccccc2[nH]1	-12%	18*	0%	23*	?
Cc1ccc(/C(O)=C2/C(=O)C(=O)N(CCN3CCOCC3)C2c2cccnc2)cc1 (centres undefined)	5%	-2	-3%	12	?
O=C(CCN1C(=O)/C(=C\c2ccccc2)SC1=S)NCCCN1CCOCC1	13µM*	-1	-1%	-6	7.4µM*
COc1ccc(-c2csc(Nc3cc(C)ccn3)n2)cc1OC	17%	51*	-6%	63*	5%
O=C(N=C1SC2CS(=O)(=O)CC2N1c1ccc(F)c(Cl)c1)C1CCCO1 (centres undefined)	26%	0	3%	3	32%
Cn1c(NCCCN2CCOCC2)nc2c1c(=O)n(Cc1ccc(Cl)c(Cl)c1)c(=O)n2C	13µM*	-3	3%	-5	.
O=C(CCCCCn1nnc2ccccc2c1=O)Nc1ccccc1Cl	18%	-6	3%	5	-16%
COc1ccc(C(=O)c2oc3ccccc3c2NC(C)=O)cc1	22%	0	2%	-1	?
